Mcl1-Noxa inh: Mcl-1/Noxa binding inhibitors, primary screen, biochemical, TR-FRET, 1536-well. TR-FRET Mcl-1/Noxa peptide binding, 2 h. inhibition, % at 21.7 µM. 220,000 compounds, 1.5% hits;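 active means compounds that cut the protein-peptide binding signal by more than 50% relative to plate controls in a single-dose test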;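 further: His-tagged Mcl-1 with rhodamine Noxa BH3 peptide and terbium anti-His antibody; 0% = Mcl-1 plus Noxa peptide wells and 100% = peptide-only wells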
Target sequence (Q07820 whole entry, looked up): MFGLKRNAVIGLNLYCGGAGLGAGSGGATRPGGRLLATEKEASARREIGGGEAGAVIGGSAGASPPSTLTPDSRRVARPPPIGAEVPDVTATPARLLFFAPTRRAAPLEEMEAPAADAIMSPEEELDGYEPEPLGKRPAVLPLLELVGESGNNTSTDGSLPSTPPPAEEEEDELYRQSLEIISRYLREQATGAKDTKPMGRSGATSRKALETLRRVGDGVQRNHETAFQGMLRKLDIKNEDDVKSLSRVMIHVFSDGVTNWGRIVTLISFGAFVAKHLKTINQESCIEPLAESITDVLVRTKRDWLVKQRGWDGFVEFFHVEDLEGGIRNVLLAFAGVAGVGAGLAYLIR
Mcl-1 Bim block: inhibitors of Bim peptide binding to Mcl-1, primary screen, biochemical, bead-based flow cytometry, multiplex. Induced myeloid leukemia cell differentiation protein Mcl-1 (Homo sapiens), Q07820. Bim peptide-Mcl-1 binding. inhibition, % at 10 µM. 190,000 compounds, 0.1% hits; in the data active means inhibition above about 40%;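 further: 0% = no compound tracer wells and 100% = peptide blocker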
Mcl1 Bid PPI: Mcl-1/Bid binding inhibitors, primary screen, biochemical, TR-FRET, 1536-well; Induced myeloid leukemia cell differentiation protein Mcl-1 (Homo sapiens), Q07820; TR-FRET Mcl-1/Bid-Dy647 peptide binding; inhibition, % at 21.7 µM; 220,000 compounds, 0.97% hits;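 active means compounds that cut the binding signal by more than half at the single screening dose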;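 further: His-tagged Mcl-1 with europium anti-His antibody binding Bid BH3 peptide; 0% = Mcl-1 plus peptide wells and 100% = peptide-only wells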
NCF1 inh: p47phox/p22phox peptide binding inhibitors, primary screen, biochemical, uHTS, NADPH oxidase regulatory subunit | Neutrophil cytosol factor 1 (Homo sapiens), P14598 | fluorescence polarization, 2 h | inhibition, % at 24.7 µM | 220,000 compounds, 0.53% hits;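 active means inhibition above about 30%, limit read from the data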;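 further: 0% = p47phox with labelled peptide and 100% = labelled peptide alone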
14-3-3 Bad inh: inhibitors of 14-3-3 zeta/Bad binding, primary screen, biochemical, TR-FRET, bovine 14-3-3 zeta. TR-FRET 14-3-3zeta/Dy647-pBad peptide displacement, 1 h. inhibition, % at 21.7 µM. 220,000 compounds, 0.71% hits. AID 781, 2007;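 active means inhibition above about 70%, limit read from the data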;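 further: 0% = full 14-3-3 plus peptide FRET controls and 100% = background without 14-3-3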
Target sequence (P63103 whole entry, looked up): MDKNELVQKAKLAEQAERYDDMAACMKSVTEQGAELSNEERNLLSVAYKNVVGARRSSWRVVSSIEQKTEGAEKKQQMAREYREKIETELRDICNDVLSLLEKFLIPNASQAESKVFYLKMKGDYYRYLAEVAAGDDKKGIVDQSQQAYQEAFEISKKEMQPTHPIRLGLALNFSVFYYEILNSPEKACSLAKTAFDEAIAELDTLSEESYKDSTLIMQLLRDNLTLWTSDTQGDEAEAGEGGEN
Active calls of the source: *; · = no result shown; + = active, no number; [ ] = remark or other dose. An excerpt weighted towards active compounds, which were near 3.2% of everything screened.

SMILES	Mcl1-Noxa inh	Mcl-1 Bim block	Mcl1 Bid PPI	NCF1 inh	14-3-3 Bad inh
COc1ccc(C(CCNC(C)c2ccccc2)C(C)C)cc1 (centres undefined)	-5	·	-7	42*	-4
CC(CCc1ccco1)NC(=O)c1cccc2c1C(=O)N(C1CCCCC1)C2 (centres undefined)	10	1	-12	-13	-17
COc1cc(/C=N/NC(=O)CCOc2ccccc2C)cc(Br)c1O	67*	-1	-30	-4	-19
O=C(c1ccc2c(c1)OCO2)N1CCN(c2ccc(Cl)cc2)CC1	-5	-10	-12	-15	9
COCCN1C(=O)CS/C1=C(/C#N)C(=O)NCc1ccco1	12	-1	-27	-10	-13
Cc1cccc(NC(=O)C2NC(=O)CC2c2ccccc2)c1C (centres undefined)	-7	-1	3	-12	-2
CC1=Nc2cccc3cccc(c23)N1	93*	-3	-21	158*	0
FC(F)(F)c1cccc(Cc2noc(CN3CCCC3)n2)c1	7	1	-9	-12	-7
C#CC1CCCCC1NC(=O)Nc1cnccc1C(F)(F)F (centres undefined)	0	·	-19	-6	-4
O=C(O)CSc1cc(C(=O)c2cc(F)ccc2O)cn2c(=O)c3c(-c4ccccc4)csc3nc12	104*	·	3	-40	17
Cc1cc(NC(=O)CSc2nc3c(sc4ccccc43)c(=O)n2CCc2ccccc2)n[nH]1	7	-4	-1	32*	13
COc1cccc(/C=N/NC(=O)C(=O)NCc2ccco2)c1O	-33	0	-74	1	6
COc1ccc2c3c(cccc13)N(C)N=C2C	87*	18	-46	3	-5
CCc1nnc(NC(=O)CCC(=O)N2CCN(C3CCCCC3)CC2)s1	4	-3	-19	-13	6
COc1ccc(OCc2nnc(SCC(=O)N(C)Cc3ccccc3)n2N)cc1	2	-11	-35	-4	3
Cc1cccc(C(=O)O/N=C(\N)c2cccc([N+](=O)[O-])c2)c1	13	1	2	-9	-8
CCOC(=O)c1c(NC(=O)c2ccccc2)sc2c(O)c(CN(CC)CC)ccc12	59*	0	21	6	10
O=c1[nH][nH]c2c(N=Cc3ccccc3O)ccc(F)c12	95*	·	-157	134*	70*
Cc1ccc(-n2sc3ccccc3c2=O)cc1	27	-10	-34	101*	41
[N-]=[N+]=CC(=O)CC(c1ccccc1)N1C(=O)c2ccccc2C1=O (centres undefined)	-9	0	-25	51*	-5
CC(=O)c1ccc(NC(=O)/C(=C\c2cccs2)NC(=O)c2ccco2)cc1	3	-1	-16	-5	88*
O=C(Cc1ccc(-c2ccccc2)cc1)NC1CCCC1	8	45*	-10	-6	-12
Cc1ccc(Cn2c(=N)c(C(=O)NCc3ccco3)cc3c(=O)n4ccccc4nc32)cc1	80*	-1	3	-1	-6
O=C(Cc1ccc(Br)cc1)Nc1ncc([N+](=O)[O-])s1	70*	·	-20	-12	12
CCn1c(O)c(C2=c3ccccc3=NC2=O)c2cc(Br)ccc21	22	0	1	5	1
SMILES	Mcl1-Noxa inh	Mcl-1 Bim block	Mcl1 Bid PPI	NCF1 inh	14-3-3 Bad inh
O=C(Oc1cccc([N+](=O)[O-])c1)N1CCCCC1	9	3	-40	-4	-9
CC1CCN(CC(=O)Nc2ccc(N3CCCCCC3)cc2)CC1	39	2	-36	-4	41
CCOC(=O)c1ccc(S(=O)(=O)NCC(c2ccc(N(C)C)cc2)c2c[nH]c3ccccc23)cc1 (centres undefined)	15	-2	-23	-19	-8
CN(C)/C=C(\C=O)c1ccc(Cl)cc1Cl	8	0	-24	4	-9
O=c1[nH]c2ccccc2nc1C(F)(F)C(F)F	12	0	63*	0	22
COCc1cc(C)n(CC(=O)Nc2cc(C)cc(C)c2)c(=O)c1C#N	-7	-1	-10	5	-1
COc1cc(C2N=C(c3ccccc3)NO2)cc(Br)c1O (centres undefined)	15	0	40	+	-3
C/C(=N\Nc1ccc2nncn2n1)c1cccs1	10	·	-30	-3	-7
O=C(O)c1cccc(NC(=S)N/N=C/c2ccccc2OCc2ccc(Br)cc2)c1	52*	-4	-37	-43	5
Cc1ccc(N(C(=O)C(F)(F)F)C(C(=O)NC2CCCCC2)c2cccs2)cc1C (centres undefined)	-9	1	66*	-5	6
O=C(O)c1cc(-c2c[nH]c3ccccc23)nc2cc3ccccc3cc12	29	·	-30	-9	-7
O=S(=O)(c1cccs1)N1CCN(CC(O)COC2CCCc3ccccc32)CC1 (centres undefined)	29	-1	30	-17	79*
[O-]c1c[n+](-c2ccccc2)no1	-4	·	-7	-6	0
COc1ccc(CCNc2ncnc3c2[nH]c2cc(OC)c(OC)cc23)cc1OC	66*	·	-8	-40	6
COc1cc(O)oc1C=Nc1ccc(C(F)(F)F)cc1	64*	-2	-46	-3	2
Cn1c(=O)oc2cc(S(=O)(=O)Nc3ccc4c(c3)OCO4)ccc21	28	0	-46	-7	-3
CCOC(=O)C1CCN(c2nc(-c3ccccc3)nc3c2oc2ccccc23)CC1	5	0	-27	-11	81*
O=C(CCN1C(=O)S/C(=C\c2cccs2)C1=O)Nc1nccs1	28	0	-43	-38	-17
COc1ccc(N2Cc3cccc(C(=O)NC(C)CCc4ccco4)c3C2=O)cc1 (centres undefined)	65*	-1	-10	-36	-9
Cc1ccc(Cn2c(SCC(C)C)nc3c2c(=O)[nH]c(=O)n3C)cc1	4	0	15	0	28
CC(=O)Nc1ccc(Cl)c(C(N)=O)c1	24	-2	14	5	-7
Cc1ccc(C)c(S(=O)(=O)ON2C(=O)c3ccccc3C2=O)c1	60*	-15	-48	-16	20
CCN(CC)C(=O)CSc1nc2cc3c(cc2c(=O)n1Cc1ccco1)OCO3	4	0	9	-5	-11
C(=N\Nc1ccccc1)/c1ccc(N2CCOCC2)cc1	20	1	-60	-4	88*[fluorescence artefact?]

Screens from PubChem BioAssay.
